NS1 inh – inhibitors of influenza NS1 protein function | Potency, µM (titrated, usually from 46.1 µM), without a hit: at the top dose activity, positive = more growth | 270,000 tested, 0.4% active; calls by dose curve; note: actives are rising curves; nearly all actives have a fitted effect of over 50% in size
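Compounds were scored for reversing the slow growth caused by influenza A NS1 in S. cerevisiae, measured by optical density at 600 nm. Assay medium contained 2% galactose at pH 6.0; NS1-free yeast of the same strain were the positive control.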
Pf growth 96h – P. falciparum growth inhibition at 96 hours. AID 504834. Potency, µM (top dose mostly 28.7 µM), for the others: at the highest dose activity change, negative = inhibition, most hits filed as inhibitors. 320,000 tested, 6.9% active. P. falciparum luciferase reporter growth, 96 h; note: % is set by controls: 0 for no effect and ±100 for the full control effect
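P. falciparum expressing integrated firefly luciferase grown in erythrocytes (2% hematocrit, 0.05% parasitemia final) with compounds for 96 hours at 37 C, 5% CO2. Growth inhibition read as loss of luminescence after adding luciferase detection reagent.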
Pf growth 48h – inhibits P. falciparum growth in the first generation, 48 h | 310,000 tested, 5.9% active | Potency, µM (series often up to 28.7 µM), for the others: at the highest dose activity change, negative = inhibition, actives largely listed as inhibitors | AID 504832 | P. falciparum luciferase growth in erythrocytes, 48 h; note: % is set by controls: 0 for no effect and ±100 for the full control effect
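Growth was read as firefly luciferase luminescence after a 48 h, 37 C, 5% CO2 exposure of compounds to reporter-bearing P. falciparum cultures (0.1% parasitemia, 2% hematocrit final) in Albumax-supplemented RPMI 1640.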
AMA1 RON2 block – AMA1-RON2 (P. falciparum) interaction inhibition; AlphaScreen AMA1-biotinylated RON2 peptide binding; Potency, µM (highest dose often 58.2 µM), for inactives: at the highest dose activity change, negative = inhibition, actives largely listed as inhibitors; 360,000 tested, 0.2% active; AID 720542;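 note: 0% = vehicle wells and -100% = peptide control; nearly all actives have a fitted effect of over 45% in size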
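AMA1 (3D7) with his tag at 25 nM final met compounds first, then biotinylated RON2 peptide at 25 nM; detection used donor plus acceptor beads, 10 µg/mL apiece, read by AlphaScreen after 30 min at room temperature.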
Sm TGR block – S. mansoni TGR enzyme inhibition; Q962Y6; purified TGR, DTNB reduction, TNB absorbance 405 nm; Potency, µM (titrated, usually from 114 µM), without a hit: at the highest dose activity change, negative = inhibition, most hits filed as inhibitors; 360,000 tested, 3% active; AID 485364; note: % is set by controls: 0 for no effect and ±100 for the full control effect; nearly all actives have a fitted effect of over 60% in size
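First, TGR (20 nM dispensed) and NADPH were mixed with compound. Second, a 15 min room-temperature incubation followed. Third, further NADPH and then DTNB were added to start the reaction. Finally, TNB absorbance was monitored kinetically.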
* marks the source's active call; other numbers are inactive results; i = inactive; ? = inconclusive; nt = no result given; ! = not confirmed by another sample; [ ] = dose if it differs, or a comment. In the library only some 11% were active in any assay of this set; here they are far more common. Unless noted, calls come from the whole dose curve; as a rule, active = well fitted curve in the direction sought with a large enough effect; inconclusive = small, poorly fitted or top-dose-only effect, or another doubt; inactive = no such curve, though single readings can be large; an effect the other way counts as inactive or inconclusive. Potency is the fitted concentration of half-maximal effect.

SMILES | NS1 inh | Pf growth 96h | Pf growth 48h | AMA1 RON2 block | Sm TGR block
CCCCCCn1cc(CN2CC(N(C)CC)CS2(=O)=O)nn1 (centres undefined) | nt | nt | nt | 3% | nt
CCN(CC)S(=O)(=O)c1cccc(NC(=O)COC(=O)/C=C/c2ccco2)c1 | 0% | 56% | 40% | -12% | 22µM*
Cc1cc(C)nc(N2CCCC(C(=O)Nc3nnc(C)s3)C2)n1 (centres undefined) | -4% | nt | 26% | -4% | 3%
O=[N+]([O-])c1ccc(S(=O)(=O)Nc2nc(-c3ccccc3)cs2)cc1 | 25% | 6.6µM* | 25% | 0% | -6%
Cc1[nH]c2ccccc2c1C(C[N+](=O)[O-])c1ccco1 (centres undefined) | nt | -17% | 3% | -10% | 22µM*
Cc1ccccc1C1CCCN(Cc2nc(C3CC3)no2)C1 (centres undefined) | -11% | i | -19% | 16% | ?
O=C(NCc1ccc(Cl)cc1)c1noc2c1CCCCC2 | -36% | 9.3µM* | 43% | -13% | 3%
CC(Oc1ccc(Br)cc1)C(=O)Nc1nc(-c2ccccn2)cs1 (centres undefined) | -105% | 3.7µM* | 7.4µM* | 29% | 0%
CCCCCCC/C=C\CCCCCCCCC(=O)O | 12% | nt | nt | nt | nt
CCCCN(C(=O)CCn1c(=O)oc2ccccc21)c1ccccc1 | -2% | ? | ? | -4% | 25µM*!
O=c1cc(CN2CCc3ccccc3C2)nc2sccn12 | 11% | ? | 48% | -13% | nt
O=S(=O)(c1ccccc1)c1nnn2c1nc(NC1CCCCCC1)c1sccc12 | nt | nt | nt | nt | -2%
CC(=O)N1CCN(C(=O)Cn2c(=O)oc3ccccc32)CC1 | -1% | -6% | 18% | 0% | 13%
CCCNC(=O)c1cnc2sc(N3CCCCCC3)nn2c1=O | nt | nt | nt | nt | -2%
COc1ccccc1-c1noc(-c2ccc(N3CCN(C)CC3)c([N+](=O)[O-])c2)n1 | nt | nt | nt | nt | 5%
CCCN1Cc2cccc(C(=O)Nc3ccc(-c4nc5ccccc5[nH]4)cc3)c2C1=O | 13% | -13% | 2.3µM* | 0% | -24%
S=C1NCN(Cc2ccco2)CN1CCc1ccccc1 | -1% | 8.3µM* | ? | -10% | -1%
Cc1ccc(/C(N)=N/OC(=O)c2ccc3c(c2)OCO3)cc1 | -45% | 5.9µM* | ? | -9% | 0%
Clc1ccc2c(N/N=C/c3ccc(Br)cc3)ccnc2c1 | -22% | 1.5µM* | 0.33µM* | 6%[11.6 µM] | -3%
Cc1ccc(SC2=C(N(C)C)C(=O)c3ccccc3C2=O)cc1 | nt | nt | nt | 8.9µM* | nt
Cc1ccc(SC[C@H](c2ccccc2)N2CCN(C)CCC2=O)cc1 | -5% | 44% | 36% | -13% | 40µM*
O=P(C1=C(N2CCOCC2)/C(=C\c2ccccc2)CC1)(N1CCOCC1)N1CCOCC1 | -16% | 8% | ? | 23% | 45µM*
Cn1c(-c2cccc(Br)c2)n[nH]c1=O | 3% | 28% | 22% | -14% | 8%
O=C(C1=C[C@H](C2CCCCC2)C[C@H](OCCCCO)O1)N1CCOCC1 | -1% | 1% | -2% | 6% | ?
O=C(CCn1c(=O)oc2ccccc21)Nc1cccc(Br)c1 | -7% | ? | 12% | 0% | -2%
SMILES | NS1 inh | Pf growth 96h | Pf growth 48h | AMA1 RON2 block | Sm TGR block
COc1ccc(CNc2ccccc2)cc1Br | -3% | ? | 11% | 36% | 0%
O=C(c1ccccc1)N1CCN(CC(O)COc2ccc(Br)cc2)CC1 (centres undefined) | ? | 9.3µM* | -6% | 5% | -4%
O=C(C1=C[C@H](C2CC2)C[C@H](OCCCCO)O1)N1CCN(Cc2ccccc2)CC1 | 4% | ? | -5% | 10% | 25µM*
COc1ccc(CNc2cc(NCCCO)c([N+](=O)[O-])c3nonc23)cc1 | nt | ? | -21% | -20% | 22µM*
O=C(O)CCC(=O)N1CCc2cc(S(=O)(=O)N3CCN(c4ccc(F)cc4)CC3)ccc21 | -47% | 15µM* | nt | 14% | -2%
O=S(=O)(c1ccc(F)c(F)c1)N1CCCCCCC1 | nt | nt | nt | 7% | nt
CC1(C)CC(=O)C(C(c2ccco2)C2C(=O)CC(C)(C)CC2=O)C(=O)C1 | -31% | 100% | -6% | 37% | ?
O=C(Oc1cccnc1)c1ccco1 | -1% | 8% | 18% | -6% | -4%
CCN(CC)CCNc1ncnc2c1sc1nc(N3CCCC3)c3c(c12)CC(C)(C)OC3 | 3% | 5% | 10µM* | -13% | 1%
COc1ccc(C(=O)/C=C2\NCCc3cc(OC)c(OC)cc32)cc1OC | 11% | 13µM* | 10µM* | 12% | -22%
CCC(C)[C@@H](CN(N=O)[C@@H](Cc1ccccc1)CN(C)N=O)N(CCc1ccccc1)N=O (some centres undefined) | 15% | ? | ? | -5% | -20%
COc1ccccc1NC(=O)C1=C(C)Nc2c(C(=O)Nc3ccc(C)cc3)cnn2C1c1cccc(OC)c1OC (centres undefined) | nt | nt | nt | nt | -1%
O=S(=O)(c1ccc(Br)cc1)n1c(Cc2ccccc2)nc2ccccc21 | -1% | ? | -7% | -1% | -3%
C=CCSc1nc2c(c(-c3ccsc3)c1C#N)CN(C)CC2 | 8% | ? | ? | 1% | 10µM*
O=C(C(=O)N1CCN(c2ccccc2)CC1)c1cn(CC(=O)N2CCCCCC2)c2ccccc12 | ? | ? | 9.3µM* | -8% | -4%
CC1(c2nnc(-c3cccc(Cl)c3)o2)CC(c2cccc([N+](=O)[O-])c2)=NO1 (centres undefined) | 2% | 40% | 15% | -4% | 45µM*
CCn1c(C)nc2cc(C(=O)N=Nc3c(O)[nH]c4c(C)cc(C)cc34)ccc21 | 11% | 6.6µM* | 9.3µM* | nt | 7%
O=C(Cn1c(=O)n(CCCS(=O)(=O)C2CCCCC2)c(=O)c2ccccc21)Nc1ccccc1F | nt | nt | nt | nt | 3%
CCC(C)[C@H](NC(=O)[C@@H]1CSC2c3ccccc3C(=O)N21)C(=O)NCc1ccco1 (some centres undefined) | 6% | -6% | 15% | 0% | 45µM*
OC(c1ccccc1)(c1ccc(Cl)cc1)C1CN2CCC1CC2 (centres undefined) | 3% | 8.3µM* | ? | -21% | 0%
O=C(C#Cc1ccccc1)Nc1ccccc1F | -39% | 9.3µM* | -13% | 4% | -7%
CN(C[C@@H](CC1CCCCC1)N(C[C@H](Cc1ccccc1)N(CCc1ccccc1)N=O)N=O)N=O | 8% | 12µM* | ? | -2% | -19%
O=C(c1ccccc1)c1cn(CC(=O)N2CCCC2)c2ccccc12 | -3% | 3.7µM* | nt | 5% | 0%
C=CCSc1nc(N)c(C#N)c(-c2ccccc2)c1C#N | -8% | 17% | 8% | -18% | -14%
COC(=O)C1(O)CC(CC(C)C)=NN1C(=O)c1ccccc1 (centres undefined) | 1% | 0.29µM* | 11% | 45% | -8%

Assay outcomes from PubChem.
